Compound activity deposited in PubChem by National Center for Advancing Translational Sciences (NCATS).
A selection: hits, their analogues and other compounds. The true share with any hit is near 0.81%.
RE007 growth inh: less growth of the S. pombe RE007 Vpr strain; S. pombe RE007 Vpr strain, BacTiter-Glo ATP luminescence, 24 h; 0.21% of 360,000 active; Potency, µM (top dose mostly 92.2 µM), for inactives: top-dose activity change, negative = less growth, usual class: inhibitors; active = well fitted falling curve with a large enough effect; inconclusive = small, poorly fitted or top-dose-only effect; inactive = no such curve, though single readings can be large or run the other way; also: % is scaled to controls: 0 for no effect and ±100 for the full control effect; nearly all actives have a fitted effect of over 50% in size
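Fission yeast RE007 carrying one integrated HIV-1 vpr copy, seeded at OD 0.01 in PMG+AL medium with 23 nL pinned compound. Grown 24 h at 30 degrees; viability read by BacTiter-Glo luminescence after 5 min.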
SARS PLpro yeast: SARS-CoV PLP inhibition in yeast | AID 485353 | 0.19% of 330,000 active | Potency, µM (series often up to 32.9 µM), inactives show at the top dose activity, positive = growth rescue, actives largely listed as activators | S. cerevisiae expressing SARS-CoV PLpro, growth rescue; calls by dose curve; also: 0% is about no effect; nearly all actives have a fitted effect of over 55% in size
LmPK inh: inhibitors of Leishmania mexicana pyruvate kinase. Q27686. purified LmPK, Kinase-Glo ATP luminescence, 1 h. Potency, µM (top dose mostly 57.5 µM), inactives show top-dose activity change, negative = inhibition, usual class: inhibitors. 0.37% of 290,000 active. AID 1721; also: % is scaled to controls: 0 for no effect and ±100 for the full control effect
Target sequence (Q27686 whole entry, looked up): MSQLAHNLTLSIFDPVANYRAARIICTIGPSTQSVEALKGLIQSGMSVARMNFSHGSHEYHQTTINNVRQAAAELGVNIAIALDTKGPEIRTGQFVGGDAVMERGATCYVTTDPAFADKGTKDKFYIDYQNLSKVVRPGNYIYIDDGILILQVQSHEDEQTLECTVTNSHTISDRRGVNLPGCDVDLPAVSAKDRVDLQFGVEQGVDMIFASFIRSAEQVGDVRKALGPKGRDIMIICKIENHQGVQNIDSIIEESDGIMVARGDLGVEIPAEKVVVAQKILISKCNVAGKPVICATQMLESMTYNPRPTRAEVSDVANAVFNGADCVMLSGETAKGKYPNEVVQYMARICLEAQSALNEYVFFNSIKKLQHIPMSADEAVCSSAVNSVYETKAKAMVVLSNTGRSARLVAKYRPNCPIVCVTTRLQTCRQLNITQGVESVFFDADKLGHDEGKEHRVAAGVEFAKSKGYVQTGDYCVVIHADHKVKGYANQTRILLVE
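Purified LmPK (0.1 nM) with 0.5 mM PEP and 0.1 mM ADP in imidazole buffer pH 7.2 with MgCl2/KCl, 1 h at room temperature. ATP formed was read by luciferase luminescence and normalized to no-enzyme and uninhibited controls.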
Tb PYK inh: blocks Trypanosoma brucei pyruvate kinase. Q57TT1. TbPYK enzyme, Kinase-Glo Plus ATP luminescence, 45 min. Potency, µM (doses to about 76.8 µM), inactives show top-dose activity, negative = inhibition, most hits filed as inhibitors. 0.12% of 410,000 active; also: % is scaled to controls: 0 for no effect and ±100 for the full control effect; nearly all actives have a fitted effect of over 50% in size
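Screened from lowest to highest concentration, compounds were pinned into TbPYK/substrate mixtures, and ADP (130 uM final) was added. Plates sat at room temperature for 45 min prior to Kinase-Glo Plus detection by luminescence.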
AMA1 RON2 block: AMA1-RON2 (P. falciparum) interaction inhibition; Potency, µM (top dose mostly 58.2 µM), without a hit: at the highest dose activity change, negative = inhibition, most hits filed as inhibitors; 0.2% of 360,000 active; AID 720542; AlphaScreen AMA1-biotinylated RON2 peptide binding;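 also: 0% = vehicle wells and -100% = peptide control; nearly all actives have a fitted effect of over 45% in size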
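AMA1 (3D7) with his tag at 25 nM final met compounds first, then biotinylated RON2 peptide at 25 nM; detection used donor plus acceptor beads, 10 µg/mL apiece, read by AlphaScreen after 30 min at room temperature.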
* marks the source's active call; other numbers are inactive results; ? = inconclusive; . = no result shown; [ ] = dose if it differs, or a comment. Unless noted, calls follow the shape of the dose curve; as a rule, active = well fitted curve in the direction sought with a large enough effect; inconclusive = small, poorly fitted or top-dose-only effect, or another doubt; inactive = no such curve, though single readings can be large; an effect the other way counts as inactive or inconclusive. Potency is read from the fitted curve at half-maximal effect.

SMILES	RE007 growth inh	SARS PLpro yeast	LmPK inh	Tb PYK inh	AMA1 RON2 block
CN(C)c1ccc(N=Cc2nc(-c3ccccc3)oc2O)cc1	?	3%	-3%	-14%	-8%
Nc1nccc(-c2ccc3noc(-c4ccc(Cl)cc4)c3c2)n1	.	.	.	0%	.
CC1=NN(c2ccccc2)C(=O)/C1=C/c1ccc[nH]1	-11%	5%	1%	-2%	13µM*
S=c1[nH]nc(-c2ccc3ccccc3n2)n1-c1ccccc1Cl	-17%	?	28µM*	-11%	55%
N#CC(C#N)=c1ccc2c(c1)NC1(CCCCC1)N=2	?	-29%	14µM*	?	22µM*
CC(C)(C)N1C(=O)c2ccccc2NC(=O)N1Cc1ccccc1	2%	-5%	3%	-4%	-10%
COc1ccc(C(CCNCc2ccc(N(C)C)cc2)c2ccccc2)cc1 (configuration not stated)	11%	1%	0%	-7%	20µM*
CCN1C(=O)/C(=C2/C=Cc3ccccc3N2CC)SC1=S	6%	0%	-3%	-12%	10µM*
O=C(NC1CCCCC1)c1ccc(Br)o1	-5%	4%	0%	-13%	-11%
Clc1ccc(-c2cn3c(n2)-c2ccccc2C3)cc1Cl	2%	-51%	25µM*	-2%	-7%
Cc1cccc(NC(=O)c2cc3ccccc3o2)c1	-30%	-53%	14µM*	-10%	18%
Cc1c(C(=O)Nc2ccc(S(=O)(=O)Nc3ncccn3)cc2)oc2ccccc12	-3%	-8%	.	-5%	-3%
O=C(CSc1nc2cc3ccccc3cc2[nH]1)Nc1cccc(C(F)(F)F)c1	.	.	.	1%	.
C[C@]12CCC(=O)C=C1CC[C@@H]1[C@H]2[C@@H](O)C[C@@]2(C)[C@H]1CC[C@]2(O)C(=O)CO	.	.	.	3%	.
Cc1ccc(C2CC2C(=O)NNC(=S)Nc2cccc(Cl)c2)cc1 (configuration not stated)	9%	14µM*	2%	-1%	10%
COc1ccc(Nc2cc(C(=O)NCCCN3CCN(c4ccc(OC)cc4)CC3)c3ccccc3n2)cc1	.	.	.	1%	.
Cc1cc[n+](CC(=O)Nc2cc(C(F)(F)F)ccc2Cl)cc1	-7%	4%	0%	-6%	-4%
O=C(Cc1cccc(NC(=O)C2CCCN(C(=O)C3CCCC3)C2)c1)Nc1ccc(C(=O)N2CCCCC2)cc1 (configuration not stated)	0%	.	.	0%	-6%
O=C1c2ccccc2C(c2nnnn2Cc2ccccc2)N1Cc1cccc(F)c1 (configuration not stated)	-1%	.	.	6%	6%
Cc1cc(C)c(S(=O)(=O)/N=C2/C=C(Sc3ncn[nH]3)C(=O)c3ccccc32)cc1C	?	-65%	7.9µM*	5.6µM*	-26%
Cn1c(/N=C/c2cccs2)nc2ccccc21	-3%	-3%	14µM*	-14%	1%
Cn1c(C23CC4CC(CC(C4)C2)C3)n[nH]c1=S	-14%	13µM*	1%	?	4%
C(=N\Nc1nn2cnnc2c2ccccc12)/c1ccco1	1%	-1%	-4%	0%	72%
Cc1cc([N+](=O)[O-])nn1Cc1ccc(C(=O)N/N=C/c2ccc(F)cc2)cc1	-4%	-1%	0%	3%	-3%
CN(C)CCCC(=O)c1ccc2c(c1)OCO2	-8%	7%	2%	-3%	-2%
O=C1[C@@H]2C(c3cccnc3)=NO[C@@H]2C(=O)N1c1ccc(Br)cc1	22µM*	-6%	-6%	-17%	4%
COc1ccc(-c2nc3c(Br)c(N)c(Br)cc3o2)cc1	-9%	4%	22µM*	-2%	5%
Cc1[nH]n(-c2ccccc2)c(=O)c1C(C[N+](=O)[O-])c1ccc(Cl)cc1 (configuration not stated)	28µM*	-62%	1%	-5%	-19%
O=[N+]([O-])c1ccccc1/C=N\N1CCN(c2ccccc2)CC1	?	-2%	4%	-1%	22µM*
CCCC1(CCC)NC(=O)N(CC(=O)N2CCc3ccccc32)C1=O	2%	-1%	.	-6%	-1%[11.6 µM]
